Results from PubChem BioAssay AID1490 (National Center for Advancing Translational Sciences (NCATS), 2009).
The campaign covered roughly 310,000 compounds. About 11,000 (3.5%) were called active. Not shown: some 4% with an inconclusive outcome. Calls come from the whole dose curve; as a rule, active = well fitted inhibition curve with a large enough effect; inconclusive = small, poorly fitted or top-dose-only effect, or another doubt; inactive = no such curve, though single readings can be large or run the other way. This excerpt belongs to a sample that is enriched for actives.

Molecular target: 4'-phosphopantetheinyl transferase ffp (Bacillus subtilis) (UniProt Q9F4F7)
Assay: qHTS Assay for Inhibitors of Bacillus subtilis Sfp phosphopantetheinyl transferase (PPTase);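 note: the enzyme is Sfp with the accession as filed and its product quenches rhodamine fluorescence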;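 for largest response in the series, negative = inhibition: 0% = enzyme reaction without inhibitor and -100% = no enzyme wells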
Conditions: Biochemical Sfp PPTase activity
How it was run: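 With Hepes-Na pH 7.6 buffer containing 10 mM MgCl2, Sfp (15 nM) modified BHQ-2-YbbR (12.5 uM) using rhodamine-CoA (5 uM). Two reads 30 minutes apart at 525/598 nm yielded each well's rate.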
Potency is the fitted concentration of half-maximal effect.

How did the Potency turn out when `CCOc1cc(C(=S)N2CCOCC2)ccc1O` was run?
Its Potency is 14.1 µM (active).

For `Cc1cc(N2CCN(S(=O)(=O)c3ccc(C)c(C)c3)CC2)c2ccccc2n1`, which largest response in the series, negative = inhibition is on record?
The largest response in the series, negative = inhibition was -20.8% (inactive).

`COc1cc(NC(=O)CN2C(=O)NC(C)(c3ccc(OC(F)F)cc3)C2=O)cc(OC)c1OC` (stereo not given) was tested. Which largest response in the series, negative = inhibition did it give?
Its largest response in the series, negative = inhibition is 17.8% (inactive).

For `COCc1c(C(=O)N/N=C/C2CC=CCC2)nnn1-c1nonc1N` (stereo not given), which largest response in the series, negative = inhibition is on record?
The largest response in the series, negative = inhibition was -0.608% (inactive).

With `COc1ccc(S(=O)(=O)NCCc2cc3ccc(C)c(C)c3[nH]c2=O)cc1` as the molecule, how does the largest response in the series, negative = inhibition read?
The largest response in the series, negative = inhibition was 8.17% (inactive).

For `CCOC(=O)CNc1nc(Cl)nc(Nc2ccc(OC)cc2OC)n1`, which largest response in the series, negative = inhibition is on record?
The largest response in the series, negative = inhibition was 11.3% (inactive).

For `O=C(/C=C/c1ccc2c(c1)OCCO2)c1ccc(O)cc1`, which largest response in the series, negative = inhibition is on record?
The largest response in the series, negative = inhibition was -4.02% (inactive).

With `CS(=O)(=O)n1nc(-c2ccco2)nc1N` as the molecule, how does the largest response in the series, negative = inhibition read?
Its largest response in the series, negative = inhibition is 23.7% (inactive).

How did the largest response in the series, negative = inhibition turn out when `O=C(Nc1ccccc1N1CCN(C(=O)c2ccccc2)CC1)c1ccco1` was run?
The largest response in the series, negative = inhibition was 14.1% (inactive).

How did the largest response in the series, negative = inhibition turn out when `Cc1cccc(NC(=S)NC(=O)c2ccc(Br)o2)c1` was run?
Its largest response in the series, negative = inhibition is -10.9% (inactive).

`CN(C)CCNc1ccc(-c2n[nH]c(=O)c3ccccc23)cc1[N+](=O)[O-]` was tested. Which largest response in the series, negative = inhibition did it give?
The largest response in the series, negative = inhibition was 16.7% (inactive).

With `O=S(=O)(Nc1ccc2cn[nH]c2c1)c1ccccc1` as the molecule, how does the largest response in the series, negative = inhibition read?
The largest response in the series, negative = inhibition was 14.6% (inactive).

For `O=C1C=CC(=O)N1c1ccc(N2CCCCC2)cc1`, which Potency is on record?
Its Potency is 7.08 µM (active).

For `O=C(O)CCC(=O)N(Cc1ccccc1)Cc1ccccc1`, which largest response in the series, negative = inhibition is on record?
Its largest response in the series, negative = inhibition is 17.6% (inactive).

`CCn1cc(C(=O)NCC2CCCO2)c(=O)c2cc(S(=O)(=O)N3CCCCC3)ccc21` (stereo not given) was tested. Which largest response in the series, negative = inhibition did it give?
The largest response in the series, negative = inhibition was 4.08% (inactive).

`Cc1ccc(OC(=O)c2cncc(Br)c2)c(C)c1` was tested. Which largest response in the series, negative = inhibition did it give?
The largest response in the series, negative = inhibition was -4.31% (inactive).

With `Cc1cc(C)c(S(=O)(=O)N(C)CC(=O)NCC2CCCO2)c(C)c1` (stereo not given) as the molecule, how does the largest response in the series, negative = inhibition read?
The largest response in the series, negative = inhibition was 16.6% (inactive).

How did the largest response in the series, negative = inhibition turn out when `Cc1c(C)c(C)c2[nH]c(=S)[nH]c2c1C` was run?
Its largest response in the series, negative = inhibition is 7.86% (inactive).

Which largest response in the series, negative = inhibition does the source give for `CCCCn1c(N)c(N(CC)C(=O)c2ccccc2C(F)(F)F)c(=O)[nH]c1=O` here?
Its largest response in the series, negative = inhibition is 6.91% (inactive).

With `CCc1c(C)sc(NC(=O)c2cccs2)c1C(N)=O` as the molecule, how does the Potency read?
The Potency was 14.1 µM (active).

For `Cc1ccc2c(c1)C(c1ccccc1)N(C(=O)c1ccc(F)cc1)CC(=O)N2` (stereo not given), which largest response in the series, negative = inhibition is on record?
The largest response in the series, negative = inhibition was -5.97% (inactive).

`CCC1OC(c2ccc([N+](=O)[O-])cc2)=Nc2ccccc21` (stereo not given) was tested. Which largest response in the series, negative = inhibition did it give?
Its largest response in the series, negative = inhibition is -5.21% (inactive).

`Cc1ccc(C(=O)O)cc1NC(=O)c1ccc(Cn2nc(C)c(Cl)c2C)o1` was tested. Which Potency did it give?
The Potency was 56.2 µM (active).

With `CCCc1cc(=O)oc2c(C)c(OCC(=O)Nc3ccccn3)ccc12` as the molecule, how does the largest response in the series, negative = inhibition read?
Its largest response in the series, negative = inhibition is -8.94% (inactive).

How did the largest response in the series, negative = inhibition turn out when `Cn1c(=O)n(Cc2ccco2)c(=N)c2c3c(sc21)CCCC3` was run?
Its largest response in the series, negative = inhibition is -9.41% (inactive).

With `Cn1c(=O)[nH]c(=O)c2c1nc(Br)n2CCCCSc1nc2ccccc2o1` as the molecule, how does the largest response in the series, negative = inhibition read?
Its largest response in the series, negative = inhibition is 3.31% (inactive).

Which largest response in the series, negative = inhibition does the source give for `CCOCCCNC(=O)C1(O)c2cc(Br)ccc2NC(=O)N1c1ccc(C)c(C)c1` (stereo not given) here?
The largest response in the series, negative = inhibition was -2.61% (inactive).

With `C=C1C(=O)C23C(O)C1CCC2[C@]12COC3(O)C(O)C1C(C)(C)CC[C@H]2O` (stereo not given in full) as the molecule, how does the largest response in the series, negative = inhibition read?
The largest response in the series, negative = inhibition was -81.1% (inactive).

Which Potency does the source give for `CC(=O)N1CSCC1C(=O)O` (stereo not given) here?
Its Potency is 20 µM (active).

`Cc1ccccc1NC(=O)CN1C(=O)N/C(=C\c2cccn2-c2cccc(C(=O)O)c2)C1=O` was tested. Which Potency did it give?
Its Potency is 20 µM (active).

`CCn1c(SCC(=O)Nc2cc(C)c(Cl)cc2OC)nnc1-c1ccco1` was tested. Which largest response in the series, negative = inhibition did it give?
Its largest response in the series, negative = inhibition is 2.43% (inactive).

Which largest response in the series, negative = inhibition does the source give for `COc1ccc(CCNc2nc(-c3cccc(NC(C)=O)c3)cs2)cc1OC` here?
Its largest response in the series, negative = inhibition is -23.9% (inactive).

How did the largest response in the series, negative = inhibition turn out when `O=C(NCC(=O)N1CCN(c2ccccc2O)CC1)c1ccc2ccccc2c1` was run?
Its largest response in the series, negative = inhibition is 2.02% (inactive).

For `C#CC(CCN1CCCCC1)(OC)c1ccccc1` (stereo not given), which largest response in the series, negative = inhibition is on record?
The largest response in the series, negative = inhibition was 23.4% (inactive).

`CCCn1c(SCC(N)=O)nnc1C(C)C` was tested. Which largest response in the series, negative = inhibition did it give?
Its largest response in the series, negative = inhibition is 10.5% (inactive).

`CC(=O)N1CCCc2cc(S(=O)(=O)N3CCCC(C(=O)N4CCN(c5cccc(Cl)c5)CC4)C3)ccc21` (stereo not given) was tested. Which largest response in the series, negative = inhibition did it give?
Its largest response in the series, negative = inhibition is -7.31% (inactive).

Which Potency does the source give for `COCCn1nnnc1C(c1cc2ccc(OC)cc2[nH]c1=O)N1CCc2ccccc2C1` (stereo not given) here?
The Potency was 12.6 µM (active).

For `CC(=O)NS(=O)(=O)c1ccc(N/C(N)=N/c2nc(C)cc(C)n2)cc1`, which largest response in the series, negative = inhibition is on record?
The largest response in the series, negative = inhibition was 6.28% (inactive).

`O=S(=O)(c1ccccc1)c1nc(Cc2ccccc2)oc1N1CCOCC1` was tested. Which Potency did it give?
Its Potency is 44.7 µM (active).

With `COCCN(C(=O)CCC(=O)Nc1nccs1)C(C(=O)NCCC(C)C)c1ccc(F)cc1` (stereo not given) as the molecule, how does the largest response in the series, negative = inhibition read?
Its largest response in the series, negative = inhibition is 9.51% (inactive).

Which largest response in the series, negative = inhibition does the source give for `CC(=O)NCCC(=O)Nc1cc(S(=O)(=O)N2CCOCC2)ccc1N1CCOCC1` here?
The largest response in the series, negative = inhibition was 23.2% (inactive).

Which largest response in the series, negative = inhibition does the source give for `Cc1ccc2nc(Nc3ncc4c(n3)CC(C)(C)CC4=O)nc(C)c2c1` here?
The largest response in the series, negative = inhibition was 4.59% (inactive).

For `CNc1nc(-c2ccccc2)cc(-c2ccccc2)n1`, which largest response in the series, negative = inhibition is on record?
Its largest response in the series, negative = inhibition is -1.57% (inactive).

With `Cc1cc(C)nc(N/N=C/c2ccc([N+](=O)[O-])o2)n1` as the molecule, how does the Potency read?
The Potency was 79.4 µM (active).

With `Cc1cccc(NC(=O)C(C)SCc2ccccc2)c1` (stereo not given) as the molecule, how does the largest response in the series, negative = inhibition read?
Its largest response in the series, negative = inhibition is 3.73% (inactive).

How did the largest response in the series, negative = inhibition turn out when `CC(=O)NCC(=O)N1CCC(n2nccc2NC(=O)CCCc2ccccc2)CC1` was run?
The largest response in the series, negative = inhibition was 13.4% (inactive).

`CCCCOC(=O)Cn1c(=O)n(CC(=O)OCCCC)c2cc(C)ccc21` was tested. Which largest response in the series, negative = inhibition did it give?
The largest response in the series, negative = inhibition was 7.32% (inactive).

How did the Potency turn out when `CCN(CC)CCN1C(=O)C(=O)/C(=C(/O)c2ccc(OC)c(OC)c2)C1c1ccccn1` (stereo not given) was run?
The Potency was 56.2 µM (active).

For `CN(Cc1ccccc1)S(=O)(=O)c1nnc(NC(=O)c2ccccc2F)s1`, which largest response in the series, negative = inhibition is on record?
The largest response in the series, negative = inhibition was 16.4% (inactive).

For `CCS(=O)(=O)Nc1ccc(C(=O)NCCSc2ccccc2)cc1`, which largest response in the series, negative = inhibition is on record?
Its largest response in the series, negative = inhibition is 22% (inactive).

Which largest response in the series, negative = inhibition does the source give for `O=C1CCC(=O)N(c2ccccc2)N1` here?
Its largest response in the series, negative = inhibition is -3.33% (inactive).

Which Potency does the source give for `Cc1cc(-c2n[nH]c(=S)n2/N=C/c2ccco2)n[nH]1` here?
The Potency was 79.4 µM (active).

For `CCN(CC)CCN1C(=O)C(=O)/C(=C(/O)c2ccccc2)C1c1ccccc1F` (stereo not given), which largest response in the series, negative = inhibition is on record?
Its largest response in the series, negative = inhibition is 4.16% (inactive).

Which Potency does the source give for `O=C(CSc1ccc2nnc(-c3ccccc3)n2n1)N1CCCc2ccccc21` here?
The Potency was 8.91 µM (active).

For `Cc1cccc(NC(=O)C2CCCN(C(=O)NCc3ccccc3)C2)c1C` (stereo not given), which largest response in the series, negative = inhibition is on record?
The largest response in the series, negative = inhibition was 5.34% (inactive).

With `Cc1ccccc1N1CCN(CCCN2C(=O)C3CCCCN3C2=O)CC1` (stereo not given) as the molecule, how does the largest response in the series, negative = inhibition read?
The largest response in the series, negative = inhibition was 17.8% (inactive).

`CCc1cc(=O)oc2c(C)c(OCC(=O)N3CC[C@@]4(O)CCCC[C@H]4C3)ccc12` was tested. Which largest response in the series, negative = inhibition did it give?
Its largest response in the series, negative = inhibition is 6.44% (inactive).

With `O=C(NCc1ccco1)/C(=C/c1ccco1)NC(=O)c1ccccc1` as the molecule, how does the largest response in the series, negative = inhibition read?
The largest response in the series, negative = inhibition was -7.6% (inactive).

Which largest response in the series, negative = inhibition does the source give for `COC(=O)CNC(=O)c1cc(-c2ccncc2)nc2ccccc12` here?
Its largest response in the series, negative = inhibition is 8.93% (inactive).

For `CC(CC(=O)N1CCN(c2ccccc2)CC1)c1ccccc1` (stereo not given), which largest response in the series, negative = inhibition is on record?
Its largest response in the series, negative = inhibition is 3.18% (inactive).
